Drawing on PubChem BioAssay (EPA / NIEHS), this text covers outcome and AC50 for 40 molecules.

Molecules are shown by their SMILES. The source made the active and inactive calls. The calls were made as follows: active = hit-call score of the fitted dose curve at least 0.9, where 1 is the maximum; inactive = score below 0.9.

The assay in a line: ATG_SREBP_CIS: Attagene CIS-FACTORIAL HepG2 Assay for human Sterol Regulatory Element Binding (SREBP) (AID 2282962). The following applies: HepG2 Attagene cis-factorial SREBP reporter, mRNA; actives raise or lower the signal. As to the method: ATG_CIS is a cell-based, multiplexed-readout assay that uses HepG2, a human liver cell line, with measurements taken at 24 hours after chemical dosing in a 24-well plate.ATG_SREBP_CIS is one of 52 assay component(s) measured or calculated from the ATG_CIS assay. It is designed to make measurements of mRNA induction, a form of inducible reporter, as detected with fluorescence intensity signals by Reverse transcription polymerase chain reaction (RT-PCR) and Capillary electrophoresis technology.Data from the assay component ATG_SREBP_CIS was analyzed into 1 assay endpoint. This assay endpoint, ATG_SREBP_CIS, was analyzed with bidirectional fitting relative to DMSO as the negative control and baseline of activity. Using a type of inducible reporter, measures of mRNA for gain or loss-of-signal activity can be used to understand the reporter gene at the transcription factor-level as they relate to the gene SREBF1. Furthermore, this assay endpoint can be referred to as a primary readout, because this assay has produced multiple assay endpoints where this one serves a reporter gene function. To generalize the intended target to other relatable targets, this assay endpoint is annotated to the dna binding intended target family, where the subfamily is basic helix-loop-helix leucine zipper.
Human liver HepG2 cells are transiently transfected with multiple reporter transcription units (MRTUs) in 6-well plates using FuGene 6 reagent (Roche; 3 ml FuGene/1 mg DNA). The MRTU constructs are regulated by a cis-regulating element (promoter). […] A major difference between the CIS and TRANS system is that in CIS activities of endogenous TFs are measured, whereas the TRANS assay evaluates changes in activities of exogenous, chimeric NR-Gal4 proteins. […] At the end of 24 hour incubation, total RNA was isolated using TriZol reagent (Invitrogen). The isolated RNA is then reverse-transcribed using oligo(dT) primer and Mo-MLV reverse transcriptase (Invitrogen) with DNAse I (Ambion) treatment for 30 min. The one-tenth of the produced cDNA was amplified by PCR using Taq DNA polymerase (Invitrogen) and two reporter sequence-specific primers. The PCR products were fluorescently labeled by primer extension with 6-arboxyfluorescein (6-FAM) 5'-labeled reporter sequence-specific primer (2 min at 95 C, 20 s at 68 C and 10 min at 72 C) and these products were digested with 5U of HpaI (New England Biolabs) for 2h at 37 C. The fragments were purified using Qiaquick PCR columns (Qiagen), analyzed on an ABI 3130xL genetic analyzer (Applied Biosystems) with peak positions identified by using a set of X-rhodamine (ROX)-labeled MapMarker1000 molecular weight standards (BioVentures). The raw capillary electrophoresis data was processed using Attagraph software (Attagene).
Consider `CC[N+](CC)(CC(=O)Nc1c(C)cccc1C)Cc1ccccc1` (tested in a mixture with another compound), for which the call was inactive.
Consider `CC/C=C\CC1=C(C)CCC1=O`, for which the molecule was called inactive.
On the same count and under the same terms, to `Nc1nnc(-c2ccc([N+](=O)[O-])o2)o1` belongs “inactive”.
On to `COC(=O)[C@]1(C)CCC[C@@]2(C)[C@H]1CC=C1C=C(C(C)C)CC[C@@H]12`, for which the molecule was classed as inactive.
Same read-out and setting: in the case of `CCC(C)=NO` it was “inactive”.
Still for that read-out and setting: to `O=[N+]([O-])c1ccc2nc[nH]c2c1` belongs “inactive”; to `Cc1cc(O)cc(C)c1Cl`, “inactive”.
Same read-out and setting: to `C=CC(C)(CCC=C(C)C)OC(=O)c1ccccc1` (stereo not given) belongs “inactive”.
In general, AC50 refers to the midpoint of the concentration-response curve, whichever way the signal moves. In the case of `CCCCCCCCCCC1CO1` (stereo not given), the AC50 was 100 µM (active).
As for `Brc1ccc(Oc2ccc(Br)cc2)cc1`, the call was inactive.
On to `CO[Si](CCCNCCN)(OC)OC`, for which the molecule was called inactive.
With `c1cc(N(CC2CO2)CC2CO2)ccc1Cc1ccc(N(CC2CO2)CC2CO2)cc1` (stereo not given), the AC50 was 26.4 µM (active).
For `O=C1CCCCCCCCCCCCCC1`, the outcome was inactive.
Still for that read-out and setting: in the case of `Cc1cc(-n2nc3ccc(Cl)cc3n2)c(O)c(C(C)(C)C)c1` it was “inactive”; in that of `Sc1nc2ccccc2s1`, “inactive”; in that of `C[Si](C)(C)O[Si](C)(C)O[Si](C)(C)C`, “inactive”.
Same read-out and setting: in the case of `Nc1ccc(S(=O)(=O)Nc2cnc3ccccc3n2)cc1` it was “inactive”; in that of `CCCCCCCCCC/C=C/C1CC(=O)OC1=O` (stereo not given), “inactive”.
The same measure, in the same setting: in the case of `CC/C=C\CCO` it was “inactive”.
For `COC(=O)CCSCCC(=O)OC`, the outcome was inactive.
The same measure, in the same setting: to `Cc1cc(C)c(S(=O)(=O)O)cc1N=Nc1cc(S(=O)(=O)O)c2ccccc2c1O` belongs “inactive”; to `Cc1ccnc(N)c1`, “inactive”; to `C=CCOC(=O)C(=C)C`, “inactive”.
As to `CNC(=C[N+](=O)[O-])NCCSCc1csc(CN(C)C)n1`, the call was inactive.
For the molecule `CC(C)(Oc1ccc(Cl)cc1)C(=O)O`, the molecule was called inactive.
Still for that read-out and setting: to `Cc1ccccc1S(=O)(=O)O` belongs “inactive”.
Still for that read-out and setting: in the case of `O=C(O)/C=C\C(=O)O` it was “inactive”; in that of `CC/C=C\CCCCCO`, “inactive”.
On the same count and under the same terms, in the case of `C=C1CC[C@H]2C[C@@H]1C2(C)C` it was “inactive”; in that of `CC(=O)Nc1c(I)c(NC(C)=O)c(I)c(C(=O)O)c1I`, “inactive”; in that of `CCC(C)NC(N)=O` (stereo not given), “inactive”.
With `CCO[Si](OCC)(OCC)c1ccccc1`, the molecule was classed as inactive.
Still for that read-out and setting: to `O=C(O)c1ccccc1C(=O)O` belongs “inactive”; to `NC(=O)c1ccc([N+](=O)[O-])cc1Cl`, “inactive”; to `CCOC(=O)CC(=O)OCC`, “inactive”.
Still for that read-out and setting: in the case of `COCCCN` it was “inactive”; in that of `CCCCOC(=O)COc1ccc(Cl)cc1Cl`, “inactive”.
Same read-out and setting: to `NC(N)=Nc1nc(CSCCC(N)=NS(N)(=O)=O)cs1` belongs “inactive”; to `CN(C)c1ccc(C(c2ccccc2)c2ccc(N(C)C)cc2)cc1`, “inactive”; to `C=CCOCC(CC)(CO)COCC=C`, “inactive”.
